Assay outcomes (PubChem BioAssay)
VACV Venus inh – vaccinia inhibition (Venus reporter) | Vaccinia virus Venus reporter expression, fluorescence | Potency, µM (titrated, usually from 36.5 µM), without a hit: top-dose activity change, negative = inhibition, most hits filed as inhibitors | 330,000 compounds, 0.46% hits | AID 720580; calls by dose curve; tested in A549 cells; note: potency is the fitted concentration of half-maximal effect; % is set by controls: 0 for no effect and ±100 for the full control effect; nearly all actives have a fitted effect of over 30% in size
Shiga toxin inh – blocks Shiga toxin action in Vero cells | Vero cells, Shiga toxin protein synthesis inhibition reporter | inhibition, % at 38.7 µM | 290,000 compounds, 9.2% hits | AID 2315; in the data active = inhibition mostly above about 28%, no sharp cut-off; inactive = mostly below about 43%; note: 0% is about no effect
Marburg entry inh – blocks Marburg virus binding to or entry into cells. Marburg virus pseudotyped entry inhibition, cell reporter. Potency, µM (titrated, usually from 37.8 µM), without a hit: at the highest dose activity change, negative = inhibition, most hits filed as inhibitors. 300,000 compounds, 1.8% hits. AID 540276; calls by dose curve; tested in HEK293 cells; note: potency is the fitted concentration of half-maximal effect; % is set by controls: 0 for no effect and ±100 for the full control effect
LASV entry inh – inhibitors of Lassa virus binding or cell entry. Lassa virus pseudotype entry inhibition, cell reporter. Potency, µM (highest dose often 37.9 µM), for inactives: top-dose activity change, negative = inhibition, usual class: inhibitors. 300,000 compounds, 1.2% hits. AID 540256; calls by dose curve; tested in HEK293 cells; note: potency is the fitted concentration of half-maximal effect; % is set by controls: 0 for no effect and ±100 for the full control effect; nearly all actives have a fitted effect of over 50% in size
CHX counter – counter-screen hit for Shiga toxin inhibitors, cycloheximide; cell reporter, cycloheximide protein synthesis inhibition counterscreen; max response, %; 300,000 compounds, 12% hits; AID 2314; in the data active = max response mostly above about 13%, no sharp cut-off; inactive = mostly below about 14%; note: read at 38.3 µM for the half of the compounds with a filed dose; 0% is about no effect
Vaccinia mCherry – vaccinia inhibition (mCherry reporter). Vaccinia virus mCherry reporter infection, fluorescence. Potency, µM (top dose mostly 36.5 µM), without a hit: at the highest dose activity change, negative = inhibition, actives largely listed as inhibitors. 310,000 compounds, 0.63% hits. AID 720579; calls by dose curve; tested in A549 cells; note: potency is the fitted concentration of half-maximal effect; % is set by controls: 0 for no effect and ±100 for the full control effect; nearly all actives have a fitted effect of over 35% in size
Starred values were filed as active, the others as inactive; [ ] = another dose, or the depositor's remark. This is one part of a sample in which hits are shown more often than they occur.

How did O=C1/C(=C\c2ccc(Br)o2)Cc2ccccc21 do in these assays?
VACV Venus inh: -1.8%; Shiga toxin inh: 52.8*; Marburg entry inh: 2.6%; LASV entry inh: inconclusive; CHX counter: 72.7*; Vaccinia mCherry: -0.2%

Results for Cc1c(/C=N/NC(=O)c2cccnc2)c2ccccc2n1Cc1ccccc1 ?
VACV Venus inh: -20.6%; Shiga toxin inh: 17.5; Marburg entry inh: -25.6%[46.1 µM]; LASV entry inh: inconclusive; CHX counter: 18.1; Vaccinia mCherry: -21.2%

How did Cc1cccc(C(O)(C(=O)NNC(=O)CN2CCN(C)CC2)c2cccc(C)c2)c1 do in these assays?
VACV Venus inh: -12.2%; Shiga toxin inh: -13.4; Marburg entry inh: inconclusive; LASV entry inh: 19.3%; CHX counter: -1.8; Vaccinia mCherry: -24.2%

What do the screens show for `Clc1ccc(Nc2nc(NCCN3CCOCC3)nc(N3CCOCC3)n2)cc1`?
VACV Venus inh: inconclusive; Shiga toxin inh: -1.0; Marburg entry inh: 2.82µM*; LASV entry inh: inconclusive; CHX counter: -2.5

How did CN(C(=O)c1ccccn1)c1nnc(-c2cccnc2)s1 do in these assays?
VACV Venus inh: -11.7%; Shiga toxin inh: 32.3; Marburg entry inh: inconclusive; LASV entry inh: 2.1%; CHX counter: 53.9*; Vaccinia mCherry: -20.4%

What do the screens show for `Cc1ccsc1C(=O)NNC(=O)CCN1CCN(c2ccccc2)CC1`?
VACV Venus inh: -19.4%; Marburg entry inh: 7.4%; LASV entry inh: inconclusive; Vaccinia mCherry: inactive

Results for COc1cc(NC(C)=O)ccc1NC(=O)c1cc2ccccc2o1 ?
Shiga toxin inh: 20.9; CHX counter: 15.5*

Results for N#C/C(=C\c1ccc(O)cc1)C(=O)NCC1CCCO1 (stereo not given) ?
VACV Venus inh: -2.5%; LASV entry inh: 28.3%[46.1 µM]; Vaccinia mCherry: -9.4%

How did CC(C)c1ccc(OCC(=O)N(c2ccccn2)C2CCCCC2)cc1 do in these assays?
VACV Venus inh: -16.3%; Shiga toxin inh: 19.1; Marburg entry inh: inconclusive; LASV entry inh: -12.8%; CHX counter: 16.5*; Vaccinia mCherry: -19.9%

Results for Clc1ccc(Cl)c2sc(N3CCOCC3)nc12 ?
VACV Venus inh: -23.1%; Marburg entry inh: -2.3%[46.1 µM]; LASV entry inh: inconclusive; Vaccinia mCherry: -0.9%

How did O=C(Nc1cccc(Cl)c1)Nc1ccccc1OCc1cc(=O)n2ccccc2n1 do in these assays?
VACV Venus inh: -20.0%; LASV entry inh: 25.9%[46.1 µM]; Vaccinia mCherry: -6.0%

How did O=C(CCS(=O)(=O)c1ccccc1)Nc1nc(-c2ccc(F)cc2)cs1 do in these assays?
VACV Venus inh: inconclusive; Shiga toxin inh: -6.0; Marburg entry inh: inconclusive; LASV entry inh: 2.2%; CHX counter: 1.0; Vaccinia mCherry: 12.6µM*

Results for O=C(CC(=O)c1ccccc1O)c1ccc(F)cc1 ?
Shiga toxin inh: 70.2*; Marburg entry inh: inconclusive; LASV entry inh: inconclusive; CHX counter: 48.9*

What do the screens show for `CCOC(=O)C1CCN(Cc2nnc(-c3ccccc3C)o2)CC1`?
VACV Venus inh: -10.3%; Shiga toxin inh: -1.1; Marburg entry inh: 14.1%[46.1 µM]; LASV entry inh: -6.1%[46.1 µM]; CHX counter: 2.2; Vaccinia mCherry: inactive

What do the screens show for `Cc1ccc(NC(=O)N2CCc3ccccc3C2)c(C)c1`?
VACV Venus inh: -4.6%; Shiga toxin inh: 64.9*; Marburg entry inh: inconclusive; LASV entry inh: 7.9%[46.1 µM]; CHX counter: 42.1*; Vaccinia mCherry: inactive

Results for Cc1cc(=O)[nH]c(N/N=C/C2=C(N3CCOCC3)C(=C\c3ccc(Cl)cc3)/CC2)n1 ?
VACV Venus inh: -12.3%; Shiga toxin inh: 5.8; Marburg entry inh: inconclusive; LASV entry inh: 10.0%; CHX counter: 7.2; Vaccinia mCherry: -20.7%

Results for O=C(Nc1ncc(Cc2cccc(Cl)c2)s1)C1CCCO1 (stereo not given) ?
VACV Venus inh: -13.9%; Shiga toxin inh: 115.8*; Marburg entry inh: inconclusive; LASV entry inh: inconclusive; CHX counter: 69.1*; Vaccinia mCherry: -12.2%

How did COc1cccc(C(=O)N2CCC(n3nccc3NC(=O)CCOc3ccccc3)CC2)c1 do in these assays?
Shiga toxin inh: 28.4; CHX counter: 30.3*

How did Cc1ccccc1CCNC(=O)c1ccc(Cn2c(=O)c3cccn3c3cccnc32)cc1 do in these assays?
VACV Venus inh: -25.9%; LASV entry inh: -23.5%[46.1 µM]; Vaccinia mCherry: inconclusive

What do the screens show for `CC(OC(=O)c1ccc(Cl)nc1)C(=O)NC1(C#N)CCCCC1` (stereo not given)?
VACV Venus inh: -9.7%; Marburg entry inh: 19.4%; LASV entry inh: 20.7%; Vaccinia mCherry: inactive

What do the screens show for `O=C(Nc1nnc(C2CC2)s1)c1cc2c(s1)CCCCCC2`?
Shiga toxin inh: -3.5; CHX counter: 9.1
